Rows were chosen to be rich in hits. Some 4.7% of all compounds tested hit in one or more screens of this group.
D1 antag: Antagonist of Human D 1 Dopamine Receptor: qHTS; 3.2% of 360,000 active; HEK293 TREx D1 cells, calcium flux, dopamine EC80; active compounds read low; activity change, negative = inhibition, % at 10 µM; AID 504652, 2011; D(1A) dopamine receptor (Homo sapiens), P21728; in the data active means activity change below about -30%; further: on the % scale 0 is the no-effect control and ±100 the full control effect
Target sequence (P21728 whole entry, looked up): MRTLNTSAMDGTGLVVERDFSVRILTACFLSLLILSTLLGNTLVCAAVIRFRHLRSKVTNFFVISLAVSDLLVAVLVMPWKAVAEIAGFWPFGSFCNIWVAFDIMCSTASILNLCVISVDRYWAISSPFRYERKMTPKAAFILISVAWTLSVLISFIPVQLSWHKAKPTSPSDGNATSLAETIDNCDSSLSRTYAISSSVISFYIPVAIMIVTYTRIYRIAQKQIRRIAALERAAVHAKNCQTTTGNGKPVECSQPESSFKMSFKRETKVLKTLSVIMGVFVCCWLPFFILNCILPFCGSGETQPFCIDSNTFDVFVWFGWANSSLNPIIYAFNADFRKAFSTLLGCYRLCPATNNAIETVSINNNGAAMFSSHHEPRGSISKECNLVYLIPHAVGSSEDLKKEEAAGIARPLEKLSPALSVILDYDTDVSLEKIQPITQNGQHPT
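Allosteric or orthosteric antagonism assessed as attenuation of the calcium response to EC80 dopamine, added 180 s after compound, in induced HEK293 Trex D1 cells loaded with no-wash calcium dye.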
D1 potentiator: Potentiators of Human D1 Dopamine Receptor: qHTS; HEK293 TREx D1 cells, calcium flux, dopamine EC20 potentiation; potentiation, % at 10 µM; 0.036% of 360,000 active; AID 504651, 2011; in the data active means potentiation above about 30%; further: 0% is about no effect
D1 agonist: Allosteric Agonists of the Human D1 Dopamine Receptor: qHTS | activation, % at 2 µM | HEK293 T-REx D1 cells, calcium flux, agonist mode | 1% of 360,000 active; further: 0% is about no effect
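Tetracycline-induced HEK293 TREx D1 cells, force-coupled to calcium signalling, were dye-loaded with a no-wash calcium kit. Compound was pin-added after a 10 s baseline. Fluorescence was read kinetically at 1 cycle/s for 180 s, with calcium rises flagged as agonism.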
TRHR PAM: qHTS for Small Molecule Agonists and Allosteric Enhancers of Human TRH Receptor: Primary Screen for Enhancers; TRHR cells, fluo-8 calcium fluorescence, EC20 TRH enhancement; 0.66% of 360,000 active; AID 493056, 2011; enhancement, % at 2 µM; Thyrotropin-releasing hormone receptor (Homo sapiens), P34981; in the data active means enhancement above about 30%; further: 0% is about no effect
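TRHR-expressing cells loaded with fluo-8 calcium dye were read kinetically (ex 480/em 530) during compound addition, then stimulated with an EC20 of TRH (10 nM final). Enhancement of the Gq-mediated intracellular calcium response was scored.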
TRHR agonist: qHTS for Small Molecule Agonists and Allosteric Enhancers of Human TRH Receptor: Primary Screen for Agonists; Thyrotropin-releasing hormone receptor (Homo sapiens), P34981; TRHR cells, calcium flux fluo-8, FDSS agonist mode; activation, % at 2 µM; 0.18% of 360,000 active; further: 0% is about no effect
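TRHR-expressing cells loaded with fluo-8 calcium dye; 23 nL library compound pin-transferred, kinetic FDSS fluorescence (Ex 480/Em 530) recorded about 180 s for agonist-induced calcium release, before a 10 nM TRH EC20 addition for potentiator mode.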
* = called active by the depositor; . = not tested or not shown. Unless noted, no stated cut-off is given here; in the data, active means activation above about 30%; inactive means the rest.

SMILES	D1 antag	D1 potentiator	D1 agonist	TRHR PAM	TRHR agonist
CC(C)c1ccc2c(c1)NC(c1ccc(F)cc1)=NC(c1cccs1)=N2	7.0	4.3	0.1	6.8	0.1
CCOC(=O)c1ccccc1NC(=O)COC(=O)CC(C)(C)CC1=NS(=O)(=O)c2ccccc2N1	-36.9*	-0.1	13.8	2.7	-1.1
COc1ccccc1Nc1nc(N)nc(CN2CCCCC2)n1	0.6	-1.9	2.8	2.0	0.1
Cc1cc(Nc2ccc(Br)cc2)n2nc(-c3ccccc3C)nc2n1	6.4	-2.8	8.1	3.3	-2.0
CCc1ccc(NC(=O)CC2C(=O)N(c3cccc(OC)c3)C(=O)N2Cc2ccc(F)cc2)cc1 (stereo not drawn)	-21.0	-1.4	1.9	-6.8	-0.4
COc1ccccc1N1CCN(c2ncnc3sc(C(=O)NCC4CCCO4)c(C)c23)CC1 (stereo not drawn)	9.7	6.4	3.8	-13.4	-0.7
CN(C)CCCn1c(SCC(=O)N2c3ccccc3Sc3ccccc32)nc2ccccc2c1=O	-14.8	-2.6	37.8*	3.5	0.9
Cn1c(-c2ccc(F)cc2)cnc1NCc1cc2c(cc1[N+](=O)[O-])OCO2	-77.0*	-4.8	23.8	-2.3	-0.3
COc1ccc(C)cc1Nc1n[n+](-c2ccccc2)c(-c2c(Cl)cccc2Cl)s1	-25.3	-10.6	32.4*	-6.2	0.2
CCOc1cc(-c2nnc(SCC(=O)NCc3ccccc3)nc2-c2ccc(OC)c(OCC)c2)ccc1OC	-8.0	-2.4	3.6	5.7	0.2
CSC1=NCCN1C(=O)Cc1ccc(-c2ccccc2)cc1	-39.8*	-9.8	16.4	2.1	0.3
NS(=O)(=O)c1ccc(NC(=S)Nc2ccn(Cc3cccc4ccccc34)n2)cc1	-52.5*	1.5	0.9	-21.8	-0.4
O=C(NCC(c1ccco1)S(=O)(=O)c1cccs1)c1ccccc1F (stereo not drawn)	.	-0.4	-0.2	0.6	0.1
Nc1c(Br)cc(Br)c2cccnc12	-0.2	16.1	2.0	-2.7	0.6
Cc1ccc2oc(=O)n(CCCOc3ccccc3)c2c1	-12.9	-1.7	0.6	-3.0	-1.8
O=C(c1ccccc1)c1coc2ccc(O)c(Cl)c12	75.2	4.6	111.2*	-0.9	-0.4
Cc1ccc(SCc2nnc(NC(=O)c3ccccc3)s2)cc1	-42.4*	-6.8	1.7	3.0	-2.9
O=C(Cn1c(-c2cccs2)cc2cc(F)ccc21)N1CCN(c2ccccc2)CC1	5.7	-1.0	1.5	0.7	0.6
Cc1nc(N2CCCC2)c2nnn(Cc3ccccc3Cl)c2n1	2.9	1.3	1.1	2.1	-0.4
COC(=O)c1c(C)oc2ccc(N(C(=O)c3ccncc3)S(=O)(=O)c3ccc(OC)cc3)cc12	-47.6*	-4.5	0.3	-4.1	0.4
O=c1cc(O)c2sc3nc(-c4ccccc4)cc(C(F)(F)F)c3c2[nH]1	-2.4	-7.9	56.2*	1.9	0.0
CCN1C(=S)SC(=O)C1=C1C=C(C)N(CCO)C(C)=C1	-0.1	-2.5	33.7*	-0.7	16.6
NC(=S)Nc1cccc2cn[nH]c12	6.0	2.5	4.0	-3.9	-0.4
CCOc1ccc(N2C(=O)c3ccccc3C2=O)cc1	-18.3	-5.2	0.2	2.5	-0.2
O=C(COc1ccccc1F)Nc1nnc(SCc2cc(=O)n3ccccc3n2)s1	-3.5	2.0	0.0	-1.6	-0.1
SMILES	D1 antag	D1 potentiator	D1 agonist	TRHR PAM	TRHR agonist
Cc1oc(-c2cccc(Cl)c2)nc1CN1CCCC(C(=O)NCc2ccc(Cl)cc2)C1 (stereo not drawn)	-1.8	-2.6	4.8	-9.6	0.4
Cc1ccccc1CC1(CO)CCCN(Cc2ccn[nH]2)C1 (stereo not drawn)	-16.9	-4.1	0.8	-4.6	0.2
COc1ccc(OCC(O)CNC(C)c2ccccc2)cc1 (stereo not drawn)	-4.0	0.7	17.9	7.4	1.7
CCCNC(=O)c1ccc2c(=O)c(O)c(-c3ccc(F)cc3)[nH]c2c1	-58.6*	-9.1	1.2	1.6	2.0
NC(=O)c1ccc(-n2nnnc2Oc2ccccc2)cc1	-49.0*	1.5	-2.2	-0.1	0.1
COc1ccc(CNCc2cc(Cl)ccc2O)cc1	0.8	2.1	38.3*	2.2	0.8
COc1cc(Cl)c(C)cc1NC(=O)CN(C)Cc1cccc(OC)c1OC	9.6	-7.8	49.8*	-6.3	-0.8
O=C1CC2(CCN(C(=O)c3cccc(F)c3)CC2)Oc2ccccc21	2.5	1.0	2.5	-11.4	-0.3
COc1cccc(NC(=O)CCC2CCN(C(=O)c3cccc(NC(C)=O)c3)CC2)c1	-4.3	-3.8	1.4	2.3	0.6
O=c1[nH]c(CN2CCN(c3ccc(F)cc3)CC2)nc2ccccc12	-3.1	-4.7	-0.7	34.0*	-0.4
COc1cccc(CN2CCc3nc(Nc4ccc5c(c4)OCCO5)ncc3C2)c1OC	17.1	0.9	-0.5	-3.5	-0.1
Cc1ccc(S(=O)(=O)N2CCN(C)CC2)cc1[N+](=O)[O-]	1.8	-8.0	1.4	-4.7	0.8
Cc1nn(CC(=O)NCc2ccc(Cl)cc2)c(=O)c2cc3sccc3n12	-2.3	-0.2	-0.9	-2.0	0.2
CC(C)c1ccc(OCCCN2CCCC2)cc1	14.9	11.0	4.4	-2.1	0.3
O=C(CN1CCN(S(=O)(=O)c2ccccc2[N+](=O)[O-])CC1)Nc1ccc(N2CCOCC2)cc1	-46.0*	-13.1	8.8	6.6	0.2
CCn1c(Cc2ccccc2)n[nH]c1=S	6.0	-2.5	2.4	0.2	0.6
CCOc1ccc(C2=C/C(=C/c3cccnc3)C(=O)O2)cc1	-13.6	-2.0	65.2*	-1.0	16.7
O=c1c2ccccc2[nH]c(=S)n1CCCN1CCC(Cc2ccccc2)CC1	-31.0*	-28.0	0.1	1.5	-0.1
CCOC(=O)C1CCCCN1Cc1ccc(OC)c(OC)c1 (stereo not drawn)	-4.8	-0.2	0.2	-0.3	0.8
CC1(C)CC(=O)C2=C(C1)Nc1ccccc1N1C(=O)c3ccccc3C21 (stereo not drawn)	-42.3*	-1.5	5.1	-5.8	1.4
COC(=O)CN1C(=S)N(c2ccc(OC)cc2)C(=O)/C1=C/c1ccc(OC)cc1	-3.5	0.7	6.1	2.9	0.8
COc1ccc(C(=O)N2CC(=O)Nc3ccc(C)cc3C2c2ccccc2)cc1OC (stereo not drawn)	1.3	-0.6	8.4	4.2	2.3
Cc1ccc(C)n1-n1cnc2sc3c(c2c1=O)CCC3	-33.0*	-11.2	1.7	-1.7	-0.2

Screens (PubChem BioAssay)
